From PubChem BioAssay (Tox21) come the findings set out here.

A short description of experiment [1]: qHTS assay to identify small molecule antagonists of the androgen receptor (AR) signaling pathway using the MDA cell line in the presence of 0.5 nM R1881 - cell viability counter screen (AID 1259242). Note: nearly all actives have a fitted effect of over 45% in size. Note: potency is the fitted concentration of half-maximal effect. The method in brief:
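Cytotoxicity toward MDA-kb2 cells is measured by CellTiter-Fluor live-cell protease fluorescence after 16 hr compound exposure at 37C in the presence of 0.5 nM R1881 stimulator.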
(In general: In qHTS, concentration-response curves come from the screen itself.)

For experiment [2], the target named is Estrogen receptor (Homo sapiens) (UniProt P03372). Briefly: qHTS assay to identify small molecule antagonists of the estrogen receptor alpha (ER-alpha) signaling pathway using the BG1 cell line in the presence of 0.1 nM 17-beta-estradiol (AID 1259244). Note: nearly all actives have a fitted effect of over 50% in size. In short, it runs like this: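 After 5 days in hormone-depleted medium (charcoal-stripped serum, no phenol red), VM7Luc4E2 cells were seeded, incubated 24 h, then co-treated with compound and 0.1 nM (final) estradiol for 22 h before luminescence detection.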

Experiment [3] can be described thus: qHTS assay to identify small molecule HDAC inhibitors (AID 1259364). Note: nearly all actives have a fitted effect of over 45% in size. Note: potency is the fitted concentration of half-maximal effect. The method in brief:
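Homogeneous cell-based luminescent assay of endogenous class I/II HDAC activity; HCT-116 cells, 2 h compound exposure, 30 min HDAC-Glo development at RT.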

The nature of experiment [4]: qHTS assay to identify small molecule HDAC inhibitors - cell viability counter screen (AID 1259365). Note: series mostly up to about 92 µM; nearly all actives have a fitted effect of over 50% in size. In short, it runs like this: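 After overnight seeding at 1,500 cells per well, wild-type HCT-116 cultures took up compounds in DMSO for 2hr at 37 C. Viable cell content came from luminescence with CellTiter-Glo.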
A short description of experiment [5]: qHTS assay to identify small molecule agonists of the sonic hedgehog signaling (Shh) pathway - cell viability counter screen (AID 1259366). Note: nearly all actives have a fitted effect of over 50% in size. Note: potency is the fitted concentration of half-maximal effect. The method in brief:
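Same-well cytotoxicity read. Gli1-Luc reporter 3T3 cells; compounds 24hr, 37C/5% CO2; CellTiter-Fluor fluorescence.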

Experiment [6] can be described thus: qHTS assay to identify small molecule antagonists of the sonic hedgehog signaling (Shh) pathway - cell viability counter screen (AID 1259367). Note: nearly all actives have a fitted effect of over 55% in size. The method in brief:
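Seed 3T3 Gli1-Luc cells at 2,000 per well; incubate 4 hr; add compound in DMSO, then conditioned medium; incubate at 37C with 5% CO2; add CellTiter-Fluor after 23 hr; read fluorescence 1 hr later.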

The nature of experiment [7]: qHTS assay to identify small molecule agonists of the sonic hedgehog signaling (Shh) pathway (AID 1259368; calls by dose curve;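 note: NIH/3T3-derived 3T3Gli1-Luc cells carrying a stable Gli1-driven firefly luciferase reporter; series mostly up to about 92 µM; nearly all actives have a fitted effect of over 15% in size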). The method in brief: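 Steps: seed 3T3 Gli1-Luc cells, incubate 4 hr at 37 C, pin-transfer compounds in DMSO alongside a positive control, incubate 24 hr, add luciferase detection reagent, wait 30 min at room temperature, read luminescence.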
Experiment [8] in a line: qHTS assay to identify small molecule antagonists of the sonic hedgehog signaling (Shh) pathway (AID 1259369; calls by dose curve; note: nearly all actives have a fitted effect of over 45% in size; note: potency is the fitted concentration of half-maximal effect). The method in brief:
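Inhibition of Shh signalling is measured as reduced Gli1-response-element firefly luciferase output in an NIH/3T3-derived stable reporter clone stimulated with conditioned medium for 24hr.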

The nature of experiment [9]: qHTS assay to identify small molecule agonists of the androgen receptor (AR) signaling pathway in the presence of an antagonist - cell viability counter screen (AID 1259379). Note: nearly all actives have a fitted effect of over 25% in size. Note: potency is the fitted concentration of half-maximal effect. In short, it runs like this: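 Fluorescence from CellTiter-Fluor, added after 15 hr and read 1 hr later, gave cell viability. Cells were MDA-kb2 exposed to compounds (15 concentrations) in the presence of 3.0uM nilutamide at 37C, 0% CO2.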

The nature of experiment [10]: qHTS assay to identify small molecule agonists of the estrogen receptor beta (ER-beta) signaling pathway - cell viability counter screen (AID 1259380). Note: nearly all actives have a fitted effect of over 30% in size. Note: potency is the fitted concentration of half-maximal effect. In short, it runs like this:
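Same-well viability counter screen. Cells: ER-beta-UAS-bla HEK293T, plated 6 hr before compound, in 2% charcoal-stripped FBS. Compound exposure 16 hr, 37C; viability by CellTiter-Glo luminescence after 30 min at room temperature.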

Experiment [11] is described as follows: qHTS assay to identify small molecule antagonists of the estrogen receptor beta (ER-beta) signaling pathway - cell viability counter screen (AID 1259382). Note: series mostly up to about 92 µM; nearly all actives have a fitted effect of over 55% in size. The method in brief: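 Following a 6 hr plating period, HEK293T cells carrying a UAS-driven beta-lactamase reporter under ER-beta control received compounds and 1nM E2 (final). After 16 hr at 37C and 2 hr substrate loading, CellTiter-Glo luminescence indicated viability.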

Experiment [12] concerns the target Estrogen receptor (Homo sapiens) (UniProt P03372). Kind of experiment: qHTS assay to identify small molecule agonists of the estrogen receptor alpha (ER-alpha) signaling pathway in the presence of an antagonist (AID 1259383; calls by dose curve; note: nearly all actives have a fitted effect of over 15% in size; note: potency is the fitted concentration of half-maximal effect; for activation: top concentration of the series differs between compounds). The method in brief: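 Cells are hormone-deprived for 5 days (charcoal-stripped FBS, no phenol red), plated for 24hr, spiked with 10.0nM ICI-182,780, then dosed at 15 concentrations. After 22hr at 37C, ONE-Glo luminescence reports ERE-luciferase activity.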

Experiment [13] addresses Thyrotropin receptor (Homo sapiens) (UniProt P16473). Briefly: qHTS assay to identify small molecule antagonists of the thyroid stimulating hormone receptor (TSHR) signaling pathway (AID 1259385; calls by dose curve; note: nearly all actives have a fitted effect of over 20% in size). In short, it runs like this: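 TSHR-HEK293 cells (800/well) plated 18 h, then compounds with Ro20-1724 and TSH at 1.5 ng/mL final, 30 min at room temperature. cAMP quantified by HTRF (cAMP-d2/anti-cAMP-cryptate, 1 h); 15 concentrations in triplicate.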

Experiment [14] in a line: qHTS assay to identify small molecule agonists of the estrogen receptor alpha (ER-alpha) signaling pathway in the presence of an antagonist - cell viability counter screen (AID 1259386).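 Note: series mostly up to about 92 µM; cells exposed to compounds for 22 h at 37 °C before the viability read; nearly all actives have a fitted effect of over 30% in size.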 The method in brief: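 Cells are starved of estrogens for 5 days in charcoal-stripped serum, seeded for 24hr and co-treated with ICI-182,780 (10.0nM final) and test compounds. After 22hr at 37C, viability is read as CellTiter-Fluor fluorescence.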

Experiment [15] is described as follows: qHTS assay to identify small molecule agonists or antagonists of the thyroid stimulating hormone receptor (TSHR) signaling pathway - wild type cell line counter screen (AID 1259384; calls by dose curve). In short, it runs like this: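 Wild-type Hek293 cells, 800/well, 18 h at 37C, then compound with Ro20-1724 for 30 min RT. cAMP by HTRF (cAMP-d2/anti-cAMP cryptate), 1 h RT, fluorescence read. 15 concentrations, triplicates.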

In experiment [16] the target is Estrogen receptor beta (Homo sapiens) (UniProt Q92731). Kind of experiment: qHTS assay to identify small molecule agonists of the estrogen receptor beta (ER-beta) signaling pathway (AID 1259377; active = well fitted activation curve with a large enough effect in the signal ratio in the repeat runs, not every such curve was filed as active; the % refers to the signal ratio). The method in brief:
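Read-out: beta-lactamase FRET fluorescence. Cell line: ER-beta-UAS-bla HEK293T in 2% charcoal-stripped FBS. Exposure: 16 hr at 37C. Substrate step: 2 h at room temperature.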

Experiment [17] shares this target. Briefly: qHTS assay to identify small molecule antagonists of the estrogen receptor beta (ER-beta) signaling pathway (AID 1259378; active = well fitted inhibition curve with a large enough effect in the signal ratio in the repeat runs, not every such curve was filed as active; the % refers to the signal ratio). The method in brief:
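ER-beta-UAS-bla HEK293T cells in 2% charcoal-stripped FBS medium treated with compound plus 1nM final 17-beta-estradiol for 16 hr at 37C. Beta-lactamase reporter read by FRET substrate fluorescence after 2 hours at room temperature.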

Several values for one entry are separate records, joined by “and”; a condition that tells them apart may be missing. Identical values can stand only once. Records with an inconclusive call do not appear. Where a structure was tested more than once in an assay, its records may differ in their call. Activity calls are given as the source filed them. Unless noted, calls come from the whole dose curve; as a rule, active = well fitted curve in the direction sought with a large enough effect in the repeat runs; inconclusive = weak or mixed curves; inactive = no such curve, though single readings can be large; an effect the other way counts as inactive or inconclusive.

Sequence of Estrogen receptor beta (Homo sapiens) (Q92731 whole entry, looked up): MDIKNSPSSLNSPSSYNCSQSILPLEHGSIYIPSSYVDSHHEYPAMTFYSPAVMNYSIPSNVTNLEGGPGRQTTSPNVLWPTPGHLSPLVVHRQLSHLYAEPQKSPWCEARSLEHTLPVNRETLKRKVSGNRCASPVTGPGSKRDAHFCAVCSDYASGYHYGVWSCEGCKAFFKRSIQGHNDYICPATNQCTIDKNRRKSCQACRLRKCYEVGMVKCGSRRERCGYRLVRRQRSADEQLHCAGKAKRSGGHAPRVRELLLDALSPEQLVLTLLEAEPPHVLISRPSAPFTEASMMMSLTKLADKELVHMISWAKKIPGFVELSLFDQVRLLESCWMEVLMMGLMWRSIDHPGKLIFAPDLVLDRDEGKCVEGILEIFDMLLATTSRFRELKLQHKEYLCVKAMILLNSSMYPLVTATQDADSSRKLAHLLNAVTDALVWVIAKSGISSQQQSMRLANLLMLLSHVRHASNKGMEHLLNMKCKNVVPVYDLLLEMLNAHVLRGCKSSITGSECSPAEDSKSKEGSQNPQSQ
Sequence of Thyrotropin receptor (Homo sapiens) (P16473 whole entry, looked up): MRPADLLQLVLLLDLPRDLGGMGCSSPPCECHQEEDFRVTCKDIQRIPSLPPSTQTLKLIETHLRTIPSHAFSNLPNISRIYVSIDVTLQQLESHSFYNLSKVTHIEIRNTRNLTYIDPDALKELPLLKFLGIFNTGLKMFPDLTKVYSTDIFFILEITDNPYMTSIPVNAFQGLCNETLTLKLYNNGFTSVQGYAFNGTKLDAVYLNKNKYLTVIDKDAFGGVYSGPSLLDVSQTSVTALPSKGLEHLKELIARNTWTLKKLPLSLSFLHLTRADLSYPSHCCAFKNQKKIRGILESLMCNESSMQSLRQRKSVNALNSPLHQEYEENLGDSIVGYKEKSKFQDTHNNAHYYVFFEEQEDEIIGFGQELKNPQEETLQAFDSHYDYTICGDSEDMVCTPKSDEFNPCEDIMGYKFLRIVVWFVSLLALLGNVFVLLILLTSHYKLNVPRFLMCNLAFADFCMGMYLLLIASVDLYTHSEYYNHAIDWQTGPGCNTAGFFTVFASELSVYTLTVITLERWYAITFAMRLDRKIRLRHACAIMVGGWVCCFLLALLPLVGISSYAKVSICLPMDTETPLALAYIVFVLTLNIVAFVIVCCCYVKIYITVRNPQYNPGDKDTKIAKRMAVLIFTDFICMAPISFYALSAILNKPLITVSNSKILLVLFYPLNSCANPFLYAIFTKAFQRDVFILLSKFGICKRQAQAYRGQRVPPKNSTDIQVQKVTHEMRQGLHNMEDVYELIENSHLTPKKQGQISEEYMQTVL
Sequence of Estrogen receptor (Homo sapiens) (P03372 whole entry, looked up): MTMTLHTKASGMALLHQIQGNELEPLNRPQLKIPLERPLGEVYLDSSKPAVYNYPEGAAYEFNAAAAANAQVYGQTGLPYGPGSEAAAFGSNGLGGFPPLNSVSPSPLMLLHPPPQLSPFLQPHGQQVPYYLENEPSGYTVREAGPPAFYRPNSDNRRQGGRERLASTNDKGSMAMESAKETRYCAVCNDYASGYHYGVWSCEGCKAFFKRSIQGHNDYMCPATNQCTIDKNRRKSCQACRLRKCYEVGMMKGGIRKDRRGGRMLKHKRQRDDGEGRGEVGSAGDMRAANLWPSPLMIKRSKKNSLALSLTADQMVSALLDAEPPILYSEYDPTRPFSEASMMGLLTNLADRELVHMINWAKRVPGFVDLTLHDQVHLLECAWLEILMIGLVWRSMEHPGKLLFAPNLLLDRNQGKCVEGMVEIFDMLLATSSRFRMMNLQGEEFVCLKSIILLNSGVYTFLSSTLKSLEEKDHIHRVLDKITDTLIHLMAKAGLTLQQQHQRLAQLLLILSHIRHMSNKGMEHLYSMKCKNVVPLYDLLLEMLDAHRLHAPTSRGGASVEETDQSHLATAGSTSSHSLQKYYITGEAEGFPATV

For the molecule `COc1ccc(-c2coc3cc(O)cc(O)c3c2=O)cc1`, the Potency was 54.9 µM (active) and inactive in experiment [1]; 21.9 µM (active) and 17.2 µM (active) in experiment [3]; 17.4 µM (active) and inactive in experiment [8]; 38.6 µM (active) in [10]; 21.9 µM (active) and 9.69 µM (active) in experiment [12]. The Potency entry in [2], in experiment [5], in experiment [6], in [7], in [9] and in experiment [11] was “inactive” in each case. For the same molecule, the Potency result in [13] and in [14] was “inactive” in each case. Further, in [4], the molecule was called inactive.

Take `ClC/C=C/CCl`: the Potency entry in experiment [1], in experiment [2], in [5], in [6], in experiment [7] and in experiment [8] was “inactive” throughout. Besides, the Potency result in [9], in experiment [10], in experiment [11], in [12], in experiment [15] and in experiment [13] was “inactive” each time. Moreover, the Potency entry in experiment [14] is “inactive”. Further, the molecule was classed as inactive in experiment [4].

Consider `CC(C)(C)c1cccc(C(C)(C)C)c1O`, for which the Potency result in experiment [1], in [2], in [3], in experiment [5], in [6] and in experiment [7] was “inactive” each time. Also, the Potency entry in experiment [9], in experiment [10], in experiment [11], in [12], in experiment [15] and in experiment [13] was “inactive” throughout. Besides, the molecule was called inactive in [4].

On to `Cc1ccc(C(C)(C)C)c(O)c1`, for which the Potency result in experiment [1], in experiment [2], in experiment [3], in [7], in [16] and in experiment [17] was “inactive” in each case. For the same molecule, the Potency entry in [9], in [11], in [12] and in [13] was “inactive” throughout. Also, the molecule was called inactive in experiment [4].

In the case of `COC(=O)C(C)Oc1ccc(Oc2ncc(C(F)(F)F)cc2Cl)cc1` (stereo not given), the Potency entry in experiment [1], in experiment [2], in experiment [3], in experiment [5], in experiment [6] and in experiment [7] was “inactive” each time. For the same molecule, the Potency entry in experiment [16], in [17], in experiment [9], in experiment [10], in [11] and in experiment [12] was “inactive” in each case. Moreover, the Potency result in [13] and in experiment [14] was “inactive” in each case. The call in experiment [4] was inactive. In experiment [8], the Potency entry is “inactive and 30.6 µM (active)”.

With `c1ccc2ncccc2c1`, the Potency result in [1], in [2], in [5], in experiment [6], in [7] and in [8] was “inactive” each time. The Potency entry in experiment [9], in experiment [10], in [11], in experiment [12], in experiment [15] and in [13] was “inactive” in each case. For the same molecule, the result in experiment [4] was inactive.

`O=C(O)CCCCCCCCCCCC(=O)O`: the Potency result in experiment [1], in experiment [5], in [6], in experiment [7], in [8] and in experiment [9] was “inactive” throughout. The Potency result in [10], in experiment [11], in [15], in experiment [13] and in experiment [14] was “inactive” throughout. The Potency in experiment [3] was 30.1 µM (active) and 27.3 µM (active). Further, the molecule was classed as inactive in [4].

As to `O=C(CCCN1CCC(O)(c2ccc(Cl)cc2)CC1)c1ccc(F)cc1`, the Potency result in [1], in [3], in experiment [6], in experiment [7], in experiment [16] and in experiment [17] was “inactive” each time. Besides, in experiment [13], the Potency result was “inactive”. In addition, in experiment [4], the outcome was inactive. The Potency in experiment [5] was 68.6 µM (active) and inactive; in [9] it was 68.6 µM (active) and inactive; in experiment [10], 21.7 µM (active) and 23.7 µM (active).
